Screens as filed in PubChem BioAssay.
Rows were chosen to be rich in hits. Some 2.8% of all compounds tested hit in one or more screens of this group.
KDM5B inh: Primary screen for KDM5B Histone Demethylases FDH-coupled qHTS; KDM5B demethylase, FDH-coupled NADH fluorescence (FDH is formaldehyde dehydrogenase); Potency, µM (titrated, usually from 57.7 µM), hits mostly inhibitors; hit rate 2.6% among 220,000; also: nearly all actives have a fitted effect of over 70% in size
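Inhibition is measured as reduced NADH fluorescence generation from FDH coupling to formaldehyde release. Truncated KDM5BΔAP at 200 nM final acts on H3K4me3 peptide (12.5 µM in substrate mix) in pH 7.5 HEPES buffer with Tween-20, 30 min, room temperature.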
SNCA viab count: GF-AFC viability counterscreen for inhibitors of alpha-synuclein gene (SNCA) expression; HEK-293-SNCA-luc viability, GF-AFC fluorescence, 24 h; Potency, µM (top dose mostly 57.1 µM), usual class: cytotoxic; hit rate 0.12% among 150,000; AID 1671193, 2021; also: nearly all actives have a fitted effect of over 30% in size
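Cytotoxicity counterscreen: after 24 h compound treatment of genome-edited SNCA-luciferase HEK-293 cells, live-cell protease substrate GF-AFC read by fluorescence after 30 min; activity scaled between DMSO (0%) and medium-only (-100%), curves Hill-fitted.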
IP6K1 inh: Primary qHTS assay for small molecule inhibitors of Inositol hexaphosphate kinase 1 (IP6K1); Inositol hexakisphosphate kinase 1 (Homo sapiens), Q92551; IP6K1 kinase, ADP-Glo luminescence, 2 h; hits give low values; activity change, % (series mostly up to about 58 µM); hit rate 0.81% among 140,000; in the data active = activity change below about -25%
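ADP-Glo luminescence measures ADP made by human IP6K1 during a 2 h RT reaction with ATP/IP6 (mix at 1.3 mM/130 uM); top library doses 57.5 and 19.1 uM final.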
SNCA expr inh: Primary qHTS assay for inhibitors of alpha-synuclein gene (SNCA) expression; HEK-293 SNCA-luciferase knock-in, luminescence, 24 h; AID 1671194, 2021; Potency, µM (highest dose often 57.2 µM), hits mostly inhibitors; hit rate 0.17% among 140,000; also: nearly all actives have a fitted effect of over 45% in size
IP6K1 inh cnf: Confirmatory qHTS assay for small molecule inhibitors of Inositol hexaphosphate kinase 1 (IP6K1). recombinant IP6K1 kinase, ADP-Glo luminescence, 2 h. hit rate 13% among 1,200. AID 1645852, 2021. shares compounds with IP6K1 inh. Potency, µM (top dose mostly 49 µM), hits mostly inhibitors; also: nearly all actives have a fitted effect of over 65% in size
Large screens that a line does not name were inactive (follow-up assays come after a bar, where shown); ! = repeats disagree. Unless noted, calls follow the shape of the dose curve; as a rule, active = well fitted curve in the direction sought with a large enough effect; inconclusive = small, poorly fitted or top-dose-only effect, or another doubt; inactive = no such curve, though single readings can be large; an effect the other way counts as inactive or inconclusive.

CCOC(=O)C1CCN(c2c(C(=O)c3ccc(OCC)cc3)cnc3ccc(OC)cc23)CC1	KDM5B inh inconclusive, SNCA viab count inconclusive, IP6K1 inh -33, SNCA expr inh inconclusive | IP6K1 inh cnf inactive
Cc1ccc([S+](=O)([O-])N2CCCC(C(=O)N3CCC(c4nc5ncccc5[nH]4)CC3)C2)cc1 (centres undefined)	none (no result: KDM5B inh)
Cc1cc(C)cc(Nc2ncnc3c2nc2n3CCCC2)c1	KDM5B inh inconclusive, IP6K1 inh -31.7 | IP6K1 inh cnf inactive
N[C@H]1CCN2C(=O)c3cc(-c4ccc5c(c4)OCO5)ccc3NC(=O)[C@H]12	KDM5B inh inconclusive, IP6K1 inh -30.2 | IP6K1 inh cnf inactive
Cc1nc(SCC(=O)Nc2cccc(S(=O)(=O)N3CCCC3)c2)n(C2CCCCC2)c1C	none (no result: SNCA viab count, IP6K1 inh, SNCA expr inh)
O=C(NC1CCOCC1)C1CCCN(Cc2cccc(-c3ccc(F)cc3F)c2)C1 (centres undefined)	none (no result: KDM5B inh)
COc1ccc(C(=O)Nc2ccc3c(c2)CN(Cc2ccc(OC)cc2OC)C(=O)C(C)O3)cc1 (centres undefined)	none
COc1cc(C(=O)NCc2nc3ccccc3n2C)cc(OC)c1OC	none (no result: SNCA viab count, IP6K1 inh, SNCA expr inh)
CCCCN(Cc1ccccc1)S(=O)(=O)c1cc(Br)cc2c1N(C(=O)C1CC1)CC2	none
O=C(CN1C(=O)COc2ccc(S(=O)(=O)NC3CCCC3)cc21)Nc1ccc(Cl)cc1F	IP6K1 inh -27.9 | IP6K1 inh cnf inactive
O=C(Nc1cccnc1)c1ccnc(-c2nnc3ccc(Nc4ccccc4)nn23)c1	KDM5B inh inconclusive, IP6K1 inh -56.4 | IP6K1 inh cnf inconclusive
COc1cccc(Nc2cc(-c3cccs3)nc3c(C)noc23)c1	KDM5B inh 35.5µM, IP6K1 inh -25.2 | IP6K1 inh cnf inconclusive
Cc1ccc2c(c1)cc1c(=O)n(Cc3cccc(Cl)c3)nc(C)n12	IP6K1 inh -30 | IP6K1 inh cnf inactive
O=C(NCC1CC1)c1nc2cccnc2n(C2CCCC2)c1=O	none (no result: KDM5B inh)
Cn1cc(-c2cc(=O)c3ccnc(Nc4ccc5[nH]ccc5c4)c3o2)cn1	IP6K1 inh -38 | IP6K1 inh cnf inconclusive
CCc1noc(-c2cccn3c(CNC(=O)c4ccc(C)c(F)c4)nnc23)n1	KDM5B inh inconclusive, SNCA expr inh inconclusive
CCc1cc(N2CCC(Oc3ccccc3OC)(C(=O)O)CC2)nc(C)n1	IP6K1 inh -32.5 | IP6K1 inh cnf inactive
Cc1ccc(S(=O)(=O)c2cnc(SCC(=O)Nc3ccc4c(c3)OCCO4)[nH]c2=O)cc1	IP6K1 inh -30.4 | IP6K1 inh cnf inconclusive
Cc1cccc(C(=O)N2CCN(Cc3nc(N)c4ccccc4n3)CC2)c1C	none (no result: SNCA viab count, IP6K1 inh, SNCA expr inh)
COc1ccc(CNC(=O)c2cc(-c3cccc(OC)c3)nc3c2cnn3C)cc1	none (no result: KDM5B inh, SNCA viab count, SNCA expr inh)
Cc1cc(Nc2nc(NC(C)c3ncc(F)cn3)ncc2Cl)n[nH]1 (centres undefined)	none (no result: KDM5B inh, SNCA expr inh) | IP6K1 inh cnf inactive
O=C1COc2ccc(-c3ccoc3)nc2CN1Cc1ccc(C(F)(F)F)cc1	KDM5B inh 35µM, IP6K1 inh -29 | IP6K1 inh cnf inconclusive
Cc1ccccc1-c1nc(NCc2cccs2)c2ccccc2n1	none (no result: KDM5B inh, IP6K1 inh) | IP6K1 inh cnf inactive
Cc1nc(C2CC23CCN(S(=O)(=O)c2c(C)noc2C)CC3)no1 (centres undefined)	none (no result: KDM5B inh)
COCCCNC(=O)CCc1cc2ccccc2[nH]c1=O	KDM5B inh inconclusive
COc1ccc(CCNC(=O)CS(=O)Cc2nc(-c3ccc(C)cc3)oc2C)c(OC)c1 (centres undefined)	KDM5B inh inconclusive, IP6K1 inh -26 | IP6K1 inh cnf inactive
Cc1ccc(-c2ccc3nnc(CNC(=O)Cc4cccs4)n3n2)cc1C	KDM5B inh inconclusive | IP6K1 inh cnf inactive
CNC(=O)[C@@H]1CN(C(=O)c2cc3ccc(OC)cc3[nH]2)C[C@H]1c1n[nH]c(C)n1	KDM5B inh inconclusive
Cc1ccc(C(C(=O)N2CCC(Cc3noc(C)n3)CC2)N(C)C)cc1 (centres undefined)	IP6K1 inh -27 | IP6K1 inh cnf inactive
c1ccc([C@@H]2C[C@@H]3C[C@H](NC4CCCCCC4)C[C@@H]3CO2)cc1	none (no result: KDM5B inh, SNCA viab count, SNCA expr inh)
COc1ccc(-c2ccc3ncc4c(c3c2)n(-c2ccc(N3CCNCC3)c(C(F)(F)F)c2)c(=O)n4C)cn1	SNCA viab count 30.4µM!, SNCA expr inh inconclusive (no result: KDM5B inh) | IP6K1 inh cnf inactive
CCOc1ccccc1C(=O)N1C[C@@H](CO)[C@@H]2Oc3ccc(Cl)cc3[C@@H]21	none (no result: KDM5B inh, SNCA viab count, SNCA expr inh)
Cc1cccc(Cn2c(=O)n(CCCCC(=O)NCc3ccc4c(c3)OCO4)c(=O)c3ccccc32)c1	none
C=CC[C@H]1Cc2c(Br)cc(Br)c(Br)c2[C@H](CC=C)N1	none (no result: SNCA viab count, IP6K1 inh, SNCA expr inh)
COc1ccc(C(=O)N2CC(CNC(=O)N3CCCC3)C3(CCOCC3)C2)cc1F (centres undefined)	none (no result: KDM5B inh)
